# Source: the supplement of paper PMC8728848
# This excerpt belongs to a sample that is enriched for the strongest signals.
# B1: FimD (Bordetella pertussis) (protein)
# chain: MPARVISFCGAALAVWAGLAVQPAMAVDPPVDCGRALGLHFWSSASLISDQTPDGTLIGKPVVGRSLLSKSCKVPDDIKEDLSDNHDGEPVDIVLELGSNYKIRPQSYGHPGIVVDLPFGSTEETGIAIYIDFGSSPMQKVGERQWLYPQKGEVLFDVLTINGDNAEVRYQAIKVGPLKRPRKLVLSQFPNLFTYKWVFMRGTSQERVLAQGTIDTDVATSTIDLKTCRYTSQTVSLPIIQRSALTGVGTTLGMTDFQMPFWCYGWPKVSVYMSATKTQTGVDGVALPATGQAAGMASGVGVQLINGKTQQPVKLGLQGKIALPEAQQTESATFSLPMKAQYYQTSTSTSAGKLSVTYAVTLNYD
# How the values were obtained:
# Assay in all cases: glycan array binding signal (z-score within array); higher = stronger binding
# Settings in all cases: glycan notation: IUPAC condensed, linker removed
# GalNAc(b1-3)Gal = target: GalNAc(b1-3)Gal
# Summary of the method: (§1)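 Glycan array data were curated from 3228 arrays in the Consortium for Functional Glycomics database and kept only where the protein sequence was available. Glycan names were converted to IUPAC-condensed notation, and columns mapping to the same glycan were averaged. The binding signal is a within-array Z-score, averaged across arrays of the same protein sequence at different concentrations or buffers and across linkers. Negative Z-scores can be read as non-binding.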
# GalNAc(b1-3)GalNAc = target: GalNAc(b1-3)GalNAc
# Summary of the method: as §1
# GalNAc(b1-4)GlcNAc = target: GalNAc(b1-4)GlcNAc
# Summary of the method: as §1
# [1] = target: GlcNAc(a1-4)Gal(b1-4)GlcNAc(b1-3)Gal(b1-4)Glc
# Summary of the method: as §1
# [2] = target: GlcNAc(a1-4)Gal(b1-4)GlcNAc(b1-3)Gal(b1-4)GlcNAc(b1-3)Gal(b1-4)GlcNAc
# Summary of the method: as §1
# [3] = target: GlcNAc(b1-2)Man(a1-3)[GlcNAc(b1-2)Man(a1-6)]Man(b1-4)GlcNAc(b1-4)GlcNAc
# Summary of the method: as §1
# [4] = target: GlcNAc(b1-2)[GlcNAc(b1-6)]Man(a1-6)[GlcNAc(b1-4)][GlcNAc(b1-2)Man(a1-3)]Man(b1-4)GlcNAc(b1-4)GlcNAc
# Summary of the method: as §1
# [5] = target: GlcNAc(b1-3)Gal(b1-4)GlcNAc
# Summary of the method: as §1
# [6] = target: GlcNAc(b1-3)Gal(b1-4)GlcNAc(b1-3)Gal(b1-4)GlcNAc(b1-3)Gal(b1-4)GlcNAc(b1-2)[GlcNAc(b1-3)Gal(b1-4)GlcNAc(b1-3)Gal(b1-4)GlcNAc(b1-3)Gal(b1-4)GlcNAc(b1-6)]Man(a1-6)[GlcNAc(b1-3)Gal(b1-4)GlcNAc(b1-3)Gal(b1-4)GlcNAc(b1-3)Gal(b1-4)GlcNAc(b1-2)Man(a1-3)]Man(b1-4)GlcNAc(b1-4)[Fuc(a1-6)]GlcNAc
# Summary of the method: as §1
# GlcNAc(b1-6)GalNAc = target: GlcNAc(b1-6)GalNAc
# Summary of the method: as §1
# [7] = target: Kdn(a2-3)Gal(b1-4)[Fuc(a1-3)]GlcNAc
# Summary of the method: as §1
# [8] = target: Neu5Ac(a2-3)Gal(b1-3)GalNAc
# Summary of the method: as §1
# [9] = target: Neu5Ac(a2-3)Gal(b1-3)GlcNAc(b1-2)Man(a1-3)[GlcNAc(b1-4)][Neu5Ac(a2-3)Gal(b1-3)GlcNAc(b1-2)Man(a1-6)]Man(b1-4)GlcNAc(b1-4)GlcNAc
# Summary of the method: as §1
# [10] = target: Neu5Ac(a2-3)Gal(b1-3)GlcNAc(b1-3)Gal(b1-4)GlcNAc
# Summary of the method: as §1
# [11] = target: Neu5Ac(a2-3)Gal(b1-3)[Fuc(a1-4)]GlcNAc(b1-3)Gal(b1-3)[Fuc(a1-4)]GlcNAc
# Summary of the method: as §1
# [12] = target: Neu5Ac(a2-3)Gal(b1-4)GlcNAc(b1-2)Man
# Summary of the method: as §1
# [13] = target: Neu5Ac(a2-3)Gal(b1-4)GlcNAc(b1-2)Man(a1-3)[Neu5Ac(a2-6)Gal(b1-4)GlcNAc(b1-2)Man(a1-6)]Man(b1-4)GlcNAc(b1-4)GlcNAc
# Summary of the method: as §1
# [14] = target: Neu5Ac(a2-3)Gal(b1-4)GlcNAc(b1-3)Gal(b1-4)GlcNAc(b1-3)Gal(b1-4)GlcNAc
# Summary of the method: as §1
# [15] = target: Neu5Ac(a2-3)Gal(b1-4)[Fuc(a1-3)]GlcNAc(b1-3)Gal(b1-4)GlcNAc
# Summary of the method: as §1
# [16] = target: Neu5Ac(a2-3)Gal(b1-4)[Fuc(a1-3)]GlcNAc(b1-3)Gal(b1-4)[Fuc(a1-3)]GlcNAc(b1-3)Gal(b1-4)[Fuc(a1-3)]GlcNAc
# Summary of the method: as §1
# [17] = target: Neu5Ac(a2-3)[GalNAc(b1-4)]Gal(b1-4)GlcNAc(b1-3)GalNAc
# Summary of the method: as §1
# [18] = target: Neu5Ac(a2-6)Gal(b1-4)GlcNAc(b1-2)Man(a1-3)[Neu5Ac(a2-6)Gal(b1-4)GlcNAc(b1-2)Man(a1-6)]Man(b1-4)GlcNAc(b1-4)GlcNAc
# Summary of the method: as §1
# [19] = target: Neu5Ac(a2-6)Gal(b1-4)GlcNAc(b1-2)Man(a1-6)[GlcNAc(b1-2)Man(a1-3)]Man(b1-4)GlcNAc(b1-4)GlcNAc
# Summary of the method: as §1
# [20] = target: Neu5Ac(a2-6)Gal(b1-4)GlcNAc(b1-3)Gal(b1-4)GlcNAc(b1-3)Gal(b1-4)GlcNAc(b1-2)Man(a1-3)[Neu5Ac(a2-6)Gal(b1-4)GlcNAc(b1-3)Gal(b1-4)GlcNAc(b1-3)Gal(b1-4)GlcNAc(b1-2)Man(a1-6)]GalNAc
# Summary of the method: as §1
# [21] = target: Neu5Ac(a2-6)Gal(b1-4)GlcNAc(b1-6)[Gal(b1-3)]GalNAc
# Summary of the method: as §1
# [22] = target: Neu5Ac(a2-8)Neu5Ac(a2-3)Gal(b1-3)GalNAc(b1-4)[Neu5Ac(a2-8)Neu5Ac(a2-3)]Gal(b1-4)Glc
# Summary of the method: as §1
# [23] = target: Neu5Ac(a2-8)Neu5Ac(a2-3)[Gal(b1-3)GalNAc(b1-4)]Gal(b1-4)Glc
# Summary of the method: as §1
# Neu5Ac(b2-6)GalNAc = target: Neu5Ac(b2-6)GalNAc
# Summary of the method: as §1
# [24] = target: Neu5Gc(a2-8)Neu5Gc(a2-6)Gal(b1-4)GlcNAc
# Summary of the method: as §1
binder,measurement,setting,value
B1,glycan array binding signal (z-score),GalNAc(b1-3)Gal,0.008
same,glycan array binding signal (z-score),GalNAc(b1-3)GalNAc,-0.207
same,glycan array binding signal (z-score),GalNAc(b1-4)GlcNAc,1.38
same,glycan array binding signal (z-score),[1],1.99
same,glycan array binding signal (z-score),[2],-0.238
same,glycan array binding signal (z-score),[3],0.004
same,glycan array binding signal (z-score),[4],-0.119
same,glycan array binding signal (z-score),[5],-0.296
same,glycan array binding signal (z-score),[6],1.29
same,glycan array binding signal (z-score),GlcNAc(b1-6)GalNAc,-0.117
same,glycan array binding signal (z-score),[7],-0.279
same,glycan array binding signal (z-score),[8],0.041
same,glycan array binding signal (z-score),[9],-0.459
same,glycan array binding signal (z-score),[10],-0.268
same,glycan array binding signal (z-score),[11],-0.191
same,glycan array binding signal (z-score),[12],1.16
same,glycan array binding signal (z-score),[13],-0.107
same,glycan array binding signal (z-score),[14],0.504
same,glycan array binding signal (z-score),[15],0.96
same,glycan array binding signal (z-score),[16],-0.135
same,glycan array binding signal (z-score),[17],0.943
same,glycan array binding signal (z-score),[18],0.115
same,glycan array binding signal (z-score),[19],-0.065
same,glycan array binding signal (z-score),[20],1.34
same,glycan array binding signal (z-score),[21],-0.022
same,glycan array binding signal (z-score),[22],1.36
same,glycan array binding signal (z-score),[23],-0.095
same,glycan array binding signal (z-score),Neu5Ac(b2-6)GalNAc,-0.348
same,glycan array binding signal (z-score),[24],-0.611
